In PubChem BioAssay (NCI):
The panel holds about 79,000 compounds, 15% with a hit somewhere; the sample as a whole holds those more often. Cut-off read from the data, not from the text of the source: active = growth inhibition above about 70%; inactive = the rest.

How the values were obtained:
[1] = NCI Yeast Anticancer Drug Screen. Data for the rad50 strain (AID 155);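 note: 0% = growth of vehicle-only cultures of the same strain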; conditions: S. cerevisiae rad50 strain growth inhibition; at 50.0 µM; stronger effect = higher value
In short: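 A DNA repair-deficient yeast mutant serves as the test organism; compound-induced growth inhibition is calculated against vehicle-treated cells.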

[2] = NCI Yeast Anticancer Drug Screen. Data for the mec2-1 strain (AID 157); conditions: S. cerevisiae mec2-1 strain, at 50.0 µM, stronger effect = higher value
In short: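 Using mec2-1 yeast: add compound, measure growth, express inhibition versus vehicle-treated cultures.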

[3] = NCI Yeast Anticancer Drug Screen. Data for the sgs1 mgt1 strain (AID 161);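 note: 0% = growth of cultures given vehicle only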; conditions: S. cerevisiae sgs1 mgt1 strain, at 50.0 µM, stronger effect = higher value
In short: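 Yeast cells carrying a defined DNA-repair defect were exposed to test compounds. Growth inhibition was measured relative to vehicle-treated controls.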

[4] = NCI Yeast Anticancer Drug Screen. Data for the cln2 rad14 strain (AID 165);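 note: 0% = growth equal to vehicle treated cultures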; conditions: S. cerevisiae cln2 rad14 strain, at 50.0 µM, stronger effect = higher value
In short: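 Yeast strain cln2 rad14, bearing defects in cell cycle control and DNA repair, serves as the test system; values reflect growth inhibition compared with vehicle.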

[5] = NCI Yeast Anticancer Drug Screen. Data for the bub3 strain (AID 167); conditions: S. cerevisiae bub3 mutant strain, at 50.0 µM, stronger effect = higher value
In short: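 Inhibition values come from growth of compound-treated mutant yeast normalised to vehicle-treated controls.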

[6] = NCI Yeast Anticancer Drug Screen. Data for the mlh1 rad18 strain (AID 175); conditions: S. cerevisiae mlh1 rad18 strain growth inhibition; at 50.0 µM; stronger effect = higher value
In short: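 Steps: expose repair-defective yeast to compound; measure growth; express inhibition against vehicle-treated controls.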

Measured: growth inhibition

Cn1cc(-c2ccccc2)cc1-c1ccccc1
inactive: [1] -11.4% | [2] 6.6% | [3] -4.5% | [4] 4.9% | [5] -14.9% | [6] 9.75%

CCOC(=O)c1c(SC(=O)c2ccc(C(C)(C)C)cc2)n(-c2ccccc2)c(=S)n(-c2ccccc2)c1=O
inactive: [1] 31.1% | [2] 0.55% | [3] 26.8% | [4] 6.45% | [5] 40% | [6] 18.9%

CCCCCCCCCCCC(=O)N(CCOC(=O)c1ccccc1)CCc1ccccc1
inactive: [1] 32.6% | [2] 9.45% | [3] 16.6% | [4] 19.2% | [5] -3.2% | [6] 24.5%

CC(NCc1c(O)ccc2c(-c3ccccc3)cc(=O)oc12)C(=O)O (stereo unspecified)
inactive: [1] -39.4% | [2] -19.1% | [3] -32.6% | [4] 4.35% | [5] -4.95% | [6] -14.8%

O=C(CC(=O)Nc1ccccc1)N/N=C/c1cc(N=Nc2ccc(Br)cc2)ccc1O
inactive: [1] 16.4% | [2] 24.9% | [3] 53% | [4] 4.65% | [5] 0.2% | [6] 29%

O=C(O)/C=C\C(Cl)(Cl)Cl
inactive: [1] -6.35% | [2] -6.6% | [3] -6.7% | [4] 4.15% | [5] -41% | [6] -13.4%

Cc1[nH]c(=O)nc(N/N=C/c2ccc(O)cc2)c1C(=O)Nc1ccc(Cl)cc1
inactive: [1] -17.6% | [2] -16% | [3] -20.6% | [4] -3.15% | [5] -12.6% | [6] -25.9%

COC(=O)c1nc(SC)[nH]c1CC(N)=O
inactive: [1] 43.5% | [2] 22.4% | [3] 20.5% | [4] -22.8% | [5] 32.7% | [6] -15.2%

COC(=O)N/N=C(/CC1(O)C(=O)Nc2ccc([N+](=O)[O-])cc21)c1ccccc1 (stereo unspecified)
inactive: [1] 48.3% | [2] 34.2% | [3] 36.5% | [4] -3.2% | [5] 0.35% | [6] 40.8%

COc1cccc(NC(=O)Nc2ccccc2Cl)c1
inactive: [1] -13.2% | [2] 8.1% | [3] -3.25% | [4] -19.2% | [5] -1.3% | [6] -32.6%

CCOC1(C)OC2OC(COC(c3ccccc3)(c3ccccc3)c3ccccc3)C(OC(=O)c3ccccc3)C(OC(=O)c3ccccc3)C2O1 (stereo unspecified)
inactive: [1] -3.5% | [2] 14% | [3] 4.05% | [4] -9.4% | [5] -5.9% | [6] 29.6%

Cc1ccc2cccc(C)c2n1
inactive: [1] -14.9% | [2] -26.6% | [3] -45.3% | [4] -6.7% | [5] -29.6% | [6] -23.5%

CC1=C/C(=N\O)C(C(O)(C(F)(F)F)C(F)(F)F)C(C)(C)C1 (stereo unspecified)
inactive: [1] -37.7% | [2] -39% | [3] -17.4% | [4] -12.5% | [5] -7.35% | [6] 2.9%

O=C1c2ccccc2-c2c1c1ccccc1c(=O)n2Cc1ccccc1
inactive: [1] 6.1% | [2] -14.2% | [3] 2.85% | [4] 8.05% | [5] -16.9% | [6] -63.8%

CCCCn1cnc2ccc3[nH]c(C)nc3c2c1=O
inactive: [1] 29.4% | [2] -4.85% | [3] 34.1% | [4] -3.55% | [5] -6.35% | [6] 21.4%

O=C1CCCC2(c3ccc([N+](=O)[O-])cc3)C1C1C(=O)CCCC12c1ccc([N+](=O)[O-])cc1 (stereo unspecified)
inactive: [1] 44% | [2] -0.6% | [3] 14.2% | [4] 12.6% | [5] 5.4% | [6] 5.5%

CC(=O)NCC(=O)O
inactive: [1] 3.7% | [2] -8.75% | [3] -35.1% | [4] -7.1% | [5] -9.6% | [6] -10.1%

CCCCc1c2c(nc3c1CCCC3O)CCCC2 (stereo unspecified)
inactive: [1] -40.4% | [2] -63% | [3] -13.9% | [4] 13.2% | [5] -8.1% | [6] -23.9%

CN1CCCCCCCC(=O)C(OC(=O)c2ccc([N+](=O)[O-])cc2)CCCCCCC1 (stereo unspecified)
inactive: [1] 33.5% | [2] 4.25% | [3] 27% | [4] 9.85% | [5] 1.55% | [6] 14.1%

CC(C)(C)c1ccc(C(O)(c2ccc(C(C)(C)C)cc2)c2ccc(C(C)(C)C)cc2)cc1
inactive: [1] 12.8% | [2] -3.85% | [3] -22.2% | [4] 8.25% | [5] -19.9% | [6] -34.3%

CC(=O)/C=C/C=C/c1ccco1
inactive: [1] -0.85% | [2] 1.3% | [3] 9.15% | [4] -9.7% | [5] 10.4% | [6] 11.6%

O=C1c2cc(Br)ccc2-c2ccc(Br)c3cccc1c23
inactive: [1] -10.6% | [2] -20.8% | [3] -6.1% | [4] 10.3% | [5] -1.05% | [6] -20.3%

CCOC(=O)NCC(=O)NCC(=O)NCC(N)=O
inactive: [1] -14.2% | [2] -19.2% | [3] -12.9% | [4] -9.65% | [5] -25.1% | [6] 7.95%

CC1NCCC(CC(=O)O)C1CC(=O)O (stereo unspecified)
inactive: [1] -7.55% | [2] -26% | [3] 1.75% | [4] -41.1% | [5] -26.8% | [6] -10.3%

CC12C(=O)OC3CCC1CC32 (stereo unspecified)
inactive: [1] 10.8% | [2] 7.1% | [3] -5.85% | [4] -26.6% | [5] 6.65% | [6] 2.95%

COC(=O)NN(C(=O)OC)C12CCCC1N(C(=O)OC)N(C(=O)OC)c1c2ccc2ccccc12 (stereo unspecified)
inactive: [1] 32.1% | [2] -1.55% | [3] 0.6% | [4] -4.9% | [5] 1.9% | [6] 6.75%

O=[N+]([O-])c1c(O)c(O)c2ccccc2c1Nc1ccccc1
inactive: [1] -29.9% | [2] -5.8% | [3] -0.3% | [4] -62.4% | [5] 11.7% | [6] -1.65%

NC(N)=Nc1ccc(Sc2ccc(N=C(N)N)cc2)cc1
inactive: [1] -15.8% | [2] -35.5% | [3] -16.6% | [4] -19.6% | [5] -4.65% | [6] -26.5%

CCOC(CN=C=S)OCC
inactive: [1] 4.25% | [2] -3.95% | [3] 16.6% | [4] 9.05% | [5] -3.35% | [6] 4.65%

CS(=O)(=O)C1CCCCC1SC#N (stereo unspecified)
inactive: [1] -5.1% | [2] -16.7% | [3] -14.5% | [4] -19% | [5] 4.1% | [6] 3.45%

CCCCCCCCCCCCCCC(=O)OCCN(C)C
inactive: [1] -3.6% | [2] -18% | [3] 1.45% | [4] -18.2% | [5] 8.35% | [6] -10.1%

CCOC(=O)C(/C=N/C(=S)Nc1c(C)cccc1C)=C(/O)c1ccccc1
inactive: [1] -50.3% | [2] -21.6% | [3] -26.1% | [4] -18.6% | [5] -21.2% | [6] -33.4%

O=C(O)CCC(=O)Nc1ccccc1C(=O)O
inactive: [1] -1.15% | [2] 11.8% | [3] -8.15% | [4] 0.15% | [5] 5.6% | [6] -4.5%

CCCOC(=O)c1c(C)c(C)cc(C)c1C
inactive: [1] 5.9% | [2] 1.75% | [3] 14.6% | [4] 11.8% | [5] -1.3% | [6] -12.3%

Cc1nc2[nH]ncn2c(=O)c1CCCl
inactive: [1] 20.9% | [2] -31.9% | [3] -11.9% | [4] -7.55% | [5] 8.1% | [6] 9.4%

CN1CCN(c2ccncc2S(=O)(=O)N2CCN(C)CC2)CC1
inactive: [1] -17.2% | [2] -12.7% | [3] 1.2% | [4] -15.4% | [5] -11.4% | [6] -2.5%

CC(C)(C)C1CCC(C(=O)O)CC1 (stereo unspecified)
inactive: [1] 24.4% | [2] -3.05% | [3] 19.8% | [4] 10.6% | [5] 5.6% | [6] 24.9%

O=C(Nc1ccccc1)C1C2C=CC(CC2)C1C(=O)Nc1ccccc1 (stereo unspecified)
inactive: [1] -0.25% | [2] 4.95% | [3] 7.7% | [4] -10.2% | [5] -11.5% | [6] -13.6%

Cc1ccc(CN(C)N=Nc2ccc(C#N)cc2)cc1
inactive: [1] 2.55% | [2] 34.2% | [3] 45.6% | [4] 12.1% | [5] 65.3% | [6] 6.7%

COC(=O)C(Cc1ccccc1)NC(=O)Cn1ccnc1[N+](=O)[O-] (stereo unspecified)
inactive: [1] 9.65% | [2] -19.6% | [3] 15.2% | [4] 7.7% | [5] -16% | [6] -3.3%

C(=N/N=C(/C(=N/N=C/c1ccccc1)c1ccccc1)c1ccccc1)\c1ccccc1
inactive: [1] 26.6% | [2] 5% | [3] 33.3% | [4] 8.4% | [5] 11.9% | [6] 5.45%
